Experimental data as given in PubChem BioAssay (Tox21).
Inconclusive results are not listed. Unmarked numbers belong to inactive results. The call rests on the fitted dose curve; in most records, active means well fitted cell-killing curve with a large enough effect in the repeat runs; inconclusive means weak or mixed curves, or effect the other way; inactive means no such curve, though single readings can be large or run the other way.

Assay: qHTS assay to identify small molecule antagonists of the progesterone receptor (PR) signaling pathway - cell viability counter screen (AID 1346798); further: nearly all actives have a fitted effect of over 50% in size
Conditions: PR-UAS-bla HEK293T viability, CellTiter-Glo luminescence, 16 h; series mostly up to 92.4 µM; activity change, negative = cytotoxicity: at the top concentration
Source text: National Center for Advancing Translational Sciences [NCATS]
NIH Chemical Genomics Center [NCGC]
U.S. Environmental Protection Agency [EPA]
National Institutes of Environmental Health Sciences [NIEHS]
National Toxicology Program [NTP]
U.S. Food and Drug Administration [FDA]
Progesterone receptor (PR), a nuclear hormone receptor, plays an important role in development, metabolic homeostasis and reproduction. It is activated by the steroid hormone progesterone. Endocrine disrupting chemicals (EDCs) and their interactions with steroid hormone receptors like PR causes disruption of normal endocrine function. To identify the compounds that inhibit PR signaling, a PR-UAS-bla GripTite cell line i.e. PR-UAS-bla HEK293T (Invitrogen, Carlsbad, CA, USA) containing a beta-lactamase reporter gene under the control of an UAS response element was used to screen Tox21 10K compound library. The cytotoxicity of the Tox21 compound library against the PR-bla cell line was tested in parallel by measuring the cell viability using CellTiter-Glo assay in the same wells.
Tox21 Assay Protocol Summary:
PR-UAS-bla HEK293T cells were dispensed at 3,000 cells/4 uL of assay medium containing 2% charcoal stripped FBS per well into black wall/clear-bottom 1536-well plates using a Multidrop Combi (ThermoFisher Scientific, Waltham, MA) dispenser. After the assay plates were incubated at a 37C and 5% CO2 for 4 hr, 23 nL of compounds dissolved in DMSO, positive controls or DMSO only was transferred to the assay plate by a Pintool station (Kalypsys, San Diego, CA), followed by addition of 1 uL of R5020 in assay medium using a Flying Reagent Dispenser (FRD, Aurora Discovery, San Diego, CA). The plates were incubated at 37C and 5% CO2 for 16 hr. Then 1 uL of LiveBLAzer B/G FRET substrate was added using a Flying Reagent Dispenser, the plates were incubated at room temperature for 2 hours, and fluorescence intensity was measured by an Envision plate reader (PerkinElmer, Shelton, CT). For cell viability readout that measures cytotoxicity, 4 uL/well of CellTiter-Glo reagent was added into the assay plates using a FRD. After 30 min incubation at room temperature, the luminescence intensity in the plates was measured using a ViewLux (PerkinElmer) plate reader.
On the % scale 0 is the no-effect control and ±100 the full control effect.

| SMILES | activity change, negative = cytotoxicity |
| --- | --- |
| CCOC(=O)C(=O)CCCCCCl | -1.65% [at 42.5 µM] |
| Nc1ccn([C@@H]2O[C@H](CO)[C@@H](O)C2(F)F)c(=O)n1 | -0.325% [at 42.5 µM] |
| CNCC(O)c1ccc(O)c(O)c1 (stereo not given) | -6.67% [at 42.5 µM] |
| CCCCCCCCCCCCSC | -6.69% |
| CC1=CCC(O)(C(C)C)CC1 (stereo not given) | 3.41% |
| CC1CCC(CO)CC1 (stereo not given) | -17% |
| OCCc1ccccn1 | -1.96% |
| O=C(O)CNC(=O)c1ccccc1 | 18.1% [at 42.5 µM] |
| CC12CCC(C(=O)C1=O)C2(C)C (stereo not given) | 10.4% |
| CCO[Si](OCC)(OCC)c1ccccc1 | 2.62% |
| C1CCC2(CCCCO2)OC1 | -0.915% |
| N[C@@H](CCC(=O)O)C(=O)O | 2.71% |
| CCCCc1nc(Cl)c(CO)n1Cc1ccc(-c2ccccc2-c2nn[nH]n2)cc1 | -17.5% [at 42.5 µM] |
| C[N+]1(C)CCCC(OC(=O)C(O)(c2ccccc2)c2ccccc2)C1 (stereo not given) | -1.45% [at 42.5 µM] |
| FB(F)F | 13.6% |
| C=C(C)C(=O)OCCOCCOCCOCCOC(=O)C(=C)C | 12.2% |
| CC(=O)C1CCCCC1=O (stereo not given) | 5.26% |
| C=CC(=O)OCCCl | 2.36% |
| COCCOC[C@H](CC1(C(=O)NC2CCC(C(=O)O)CC2)CCCC1)C(=O)Oc1ccc2c(c1)CCC2 (stereo not given in full) | -23.2% |
| CC(C)[C@H]1CC[C@@H](C)CC1=O | 0.202% |

| SMILES | activity change, negative = cytotoxicity |
| --- | --- |
| CC(=O)N[C@H]1[C@H]([C@H](O)[C@H](O)CO)OC(C(=O)O)=C[C@@H]1N=C(N)N | 5.68% [at 42.5 µM] |
| CCC(C(=O)NC(=O)NC(C)=O)c1ccccc1 (stereo not given) | 8.47% [at 42.5 µM] |
| NCCCC[C@H](N[C@@H](CCc1ccccc1)C(=O)O)C(=O)N1CCC[C@H]1C(=O)O | 2.89% [at 42.5 µM] |
| CC1=NN(c2cc(S(=O)(=O)O)ccc2Cl)C(=O)C1N=Nc1ccccc1 (stereo not given) | -7.05% |
| C[C@@H]1CCC[C@H](C)N1 | 7.87% [at 42.5 µM] |
| CC1(C)OC[C@@H](COC(=O)CCc2ccc(OC[C@@H](O)CNCCNC(=O)N3CCOCC3)cc2)O1 | 3.79% [at 42.5 µM] |
| NC(=O)N1c2ccccc2CC(=O)c2ccccc21 | 14% [at 42.5 µM] |
| Cc1ccc(C(=O)c2ccccc2)cc1 | -12.3% |
| NC(=O)N[C@@H](CCC(=O)O)C(=O)O | 3.97% [at 42.5 µM] |
| CCCCCCCCCCOc1cc2c(=O)c(C(=O)OCC)c[nH]c2cc1OCC | 1.18% [at 8.39 µM] |
| c1ccc(CCc2ccccc2)cc1 | -0.144% |
| CN(C)C(=O)Oc1cccc([N+](C)(C)C)c1 | -3.31% [at 42.5 µM] |
| CC(C)(C)C(=O)c1ccccc1 | -1.65% |
| C=C[Si](OC(C)=O)(OC(C)=O)OC(C)=O | -17.5% |
| CN1CC(=O)N/C1=N/C(=O)Nc1cccc(Cl)c1 | 0.394% [at 42.5 µM] |
| CCCCCCCCCC[N+](C)(C)[O-] | -12.4% |
| Cc1onc(-c2c(Cl)cccc2Cl)c1C(=O)Cl | 4.63% [at 42.5 µM] |
| CCCCCCCCCCCCCCCCCCO | 8.84% [at 42.5 µM] |
| COc1ccnc(CS(=O)c2nc3cc(OC(F)F)ccc3[nH]2)c1OC (stereo not given) | 19.7% |
| CCOC(=O)COc1cc(-n2ncc(C(F)(F)F)c(C)c2=O)c(F)cc1Cl | 14.5% |
